# The other results are listed elsewhere or left out. A number with no mark means an inactive call.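 Rule for the calls: active = inhibition above the cutoff, the mean of compounds lying between the control bounds plus 3 SD of those compounds (cut at about 17% in these data); inactive = the rest.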
# Target: Fibrinogen beta chain (Homo sapiens) (UniProt P02675)
# Assay: fibrin DD(E) probe displacement, second cyclic peptide – biochemical, fluorescence polarization, human fibrin, counter-screen for fibrin DD(E)-Tn7 binding project, confirmation (AID 720633);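 note: 0% = median of compound sample wells and 100% = excess unlabeled Aha-Tn7 peptide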
# Conditions: TRITC-Tn7 probe displacement, at 8.3 µM, stronger effect = higher value
# Sequence of Fibrinogen beta chain (Homo sapiens) (P02675 whole entry, looked up): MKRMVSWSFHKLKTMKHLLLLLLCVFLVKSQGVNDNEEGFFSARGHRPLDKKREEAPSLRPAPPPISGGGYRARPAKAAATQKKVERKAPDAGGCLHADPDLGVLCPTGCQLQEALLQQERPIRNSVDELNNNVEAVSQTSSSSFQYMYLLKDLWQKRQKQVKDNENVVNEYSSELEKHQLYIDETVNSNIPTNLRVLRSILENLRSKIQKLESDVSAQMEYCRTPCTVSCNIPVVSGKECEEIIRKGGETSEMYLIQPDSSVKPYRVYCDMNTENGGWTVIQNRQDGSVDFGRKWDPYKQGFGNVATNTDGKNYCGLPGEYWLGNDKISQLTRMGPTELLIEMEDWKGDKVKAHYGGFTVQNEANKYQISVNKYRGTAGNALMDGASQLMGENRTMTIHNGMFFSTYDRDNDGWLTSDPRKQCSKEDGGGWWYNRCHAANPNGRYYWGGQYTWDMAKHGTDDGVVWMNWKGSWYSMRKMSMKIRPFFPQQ
row,SMILES,inhibition
1,c1cc(-c2nn[nH]n2)ccc1CN1CCCCC1,-9.04%
2,COc1ccc(N=Nc2c(-c3ccc(OC)cc3)[nH]oc2=O)cc1,-6.55%
3,Cc1cc2nc3c(=O)[nH]c(=O)nc-3n(C[C@H](O)[C@H](O)[C@H](O)CO)c2cc1C,12.4%
4,O=C(COC(=O)/C=C/c1ccc(OC(F)F)cc1)NC1CCCCC1,6.67%
5,O=C(/C=C/c1ccccc1[N+](=O)[O-])NCC1CCCO1 (stereo unspecified),6.91%
6,COc1ccc(S(=O)(=O)c2c[nH]c(=S)[nH]c2=O)cc1Cl,-4.35%
7,O=C(CSc1nnc(-c2ccccn2)n1-c1ccc(Cl)cc1)Nc1ccccc1-c1ccccc1,-2.23%
8,O=C(COC(=O)c1ccc([N+](=O)[O-])cc1Cl)NC(=O)c1ccccc1,1.45%
9,COc1ccc(-c2nc(CCNC(=O)c3ccc(Br)o3)cs2)cc1,-3.63%
10,OC(c1ccccc1)c1nc(-c2cnc3ccccc3c2)cs1 (stereo unspecified),3.54%
11,Cc1nn(C)cc1N1C(=O)c2cccc3c(N)ccc(c23)C1=O,1.67%
12,CN1c2ccc(C=O)c3c(C=O)ccc(c23)N(C)C1(C)C,-6.98%
13,Cn1c(CC(=O)NNC(=O)c2ccccc2F)nc2ccccc21,-5.95%
14,COc1cc(C(=S)N2CCOCC2)ccc1O,6.48%
15,Cc1nnc2n1N=C(c1ccc3c(c1)NC(=O)CO3)CS2,-7.74%
16,CN1C(=O)c2cccc3c(N)ccc(c23)C1=O,8.6%

# Source: PubChem BioAssay AID720633 (The Scripps Research Institute Molecular Screening Center, 2013)
